Screening results as filed in PubChem.
USP7 inh: inhibitors of human USP7 deubiquitinase. Ubiquitin carboxyl-terminal hydrolase 7 (Homo sapiens), Q93009. purified USP7, Ub-rhodamine cleavage fluorescence. inhibition, % at 20 µM. 47,000 tested, 0.3% active
UCHL1 inh: inhibitors of human UCHL1 deubiquitinase | purified UCHL1, Ub-rhodamine cleavage fluorescence | inhibition, % at 20 µM | 47,000 tested, 0.2% active | AID 1645859, 2021
OTUD3 inh: inhibitors of human OTUD3 deubiquitinase; inhibition, % at 25 µM; purified OTUD3, Ub-rhodamine fluorescence, 2 h; 47,000 tested, 0.7% active
USP10 inh: inhibitors of human USP10 deubiquitinase | inhibition, % at 20 µM | AID 1645856, 2021 | purified USP10, Ub-rhodamine fluorescence, 60 min | Ubiquitin carboxyl-terminal hydrolase 10 (Homo sapiens), Q14694 | 47,000 tested, 1.1% active
An asterisk follows results filed as active. A selection: hits, their analogues and other compounds. The true share with any hit is near 1.8%. No stated cut-off is given here; in the data, active means inhibition above about 30%; inactive means the rest.

SMILES	USP7 inh	UCHL1 inh	OTUD3 inh	USP10 inh
O=C(c1cc2cn(C3CC3)cc2s1)N1CCCN(c2ncccn2)CC1	-13.7	-5.5	-22.5	-4.2
Cc1cc(C)cc(-n2ccn3cc(-c4cccc(Cl)c4)nc3c2=O)c1	7.3	0.7	-12.1	4.3
O=C(C1Cn2ccnc2C2(CCN(S(=O)(=O)c3ccccc3)CC2)O1)N1CCCCC1 (stereo not given)	-4.0	-4.2	-14.1	-7.2
CCOC(=O)C1CCN(Cc2cc(=O)oc3cc(O)c(O)cc23)CC1	52.4*	75.8*	84.5*	33.5*
CSc1ncccc1C(=O)OCc1ccccc1	-6.6	73.9*	1.6	6.2
Cc1ccc(C2=Nc3ccccc3N(CC(=O)Nc3cccc(C)c3C)C(=O)C2)cc1C	11.7	2.1	30.8*	12.0
Cc1ccccc1CNC(=O)C1CCN(C2=NS(=O)(=O)c3ccccc32)CC1	5.4	1.2	9.1	-3.6
CC(C)n1nnc2cc(S(=O)(=O)N3CCCC(C(=O)N4CCCC4)C3)ccc21 (stereo not given)	-7.7	-0.8	-17.5	-6.6
CCn1c(=O)n(CC(=O)Nc2ccc3c(c2)OCO3)c(=O)c2ccccc21	1.7	-2.2	2.5	1.9
O=C(c1cnc2[nH][nH]c(=O)c2c1)c1cc(Cl)cc(Cl)c1O	78.9*	61.9*	71.2*	86.5*
COc1ccc(C(NC(=O)c2nc3n(n2)-c2ccccc2S(=O)(=O)N3)C(C)C)cc1 (stereo not given)	10.2	2.9	3.1	30.4*
CCCC(C(=O)Nc1cccc(OC)c1)N1Cc2ccccc2C1=O (stereo not given)	2.8	1.9	3.6	3.5
CCN1C[C@H]2CCN(C(=O)c3cccc(OC)c3)CC[C@H]2S1(=O)=O	2.1	0.6	3.4	-2.9
O=C(Cn1cc(C(=O)C(F)(F)F)c2cc(Br)ccc21)N1CCc2ccccc21	4.9	-2.3	0.6	36.3*
